We go through 35 molecules from PubChem BioAssay (NCATS).

Inconclusive results are not listed. Values without a mark were called inactive. Active and inactive are the calls of the source. Calls come from the whole dose curve; as a rule, active = well fitted curve in the direction sought with a large enough effect; inconclusive = small, poorly fitted or top-dose-only effect, or another doubt; inactive = no such curve, though single readings can be large; an effect the other way counts as inactive or inconclusive.

Test [1] has as its system Zika virus NS2B-NS3 protease (linked construct). Put plainly: Confirmatory screen NINDS AMC qHTS for Zika virus inhibitors (AID 1347152).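 For activity change, negative = inhibition: top concentration of the series differs between compounds; 0% = no-inhibitor control and -100% = no-enzyme control.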 Note: nearly all actives have a fitted effect of over 70% in size. Note: potency is the fitted concentration of half-maximal effect. The following applies: Purified linked NS2B-NS3, AMC substrate fluorescence; series mostly up to 56.6 µM. In outline:
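IC50s from 4-parameter Hill fits of percent inhibition, based on AMC fluorescence gain (340/450 nm) over 15 min with 10 microM Bz-Nle-KRR-AMC. Enzyme: 1 nM linked NS2B-NS3 in Tris-HCl pH 8.0; 15-min compound preincubation.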
A general note: In qHTS, concentration-response curves come from the screen itself.

The subject of test [2] is Zika virus NS2B-NS3 protease. Put plainly: Primary screen GU AMC qHTS for Zika virus inhibitors (AID 1347154).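 For activity change, negative = inhibition: 0% = no-inhibitor control and -100% = no-enzyme control.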 Note: nearly all actives have a fitted effect of over 70% in size. Note: potency is the fitted concentration of half-maximal effect. The following applies: Zika NS2B-NS3 unlinked protease, AMC fluorogenic substrate; series mostly up to 54.1 µM. In short, it runs like this: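 Fluorogenic AMC-substrate cleavage by noncovalent NS2B-NS3 protease complex (25 nM, pH 8.0 Tris buffer with Tween 20) followed for 15 minutes at room temperature (~20% conversion). Percent inhibition from ex340/em450 signal change, fitted by 4-parameter Hill equation.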

A short description of test [3]: Confirmatory screen NINDS Rhodamine qHTS for Zika virus inhibitors (AID 1347161).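 For activity change, negative = inhibition: plate controls were no-inhibitor control for no effect and no-enzyme control for full effect.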 Note: nearly all actives have a fitted effect of over 60% in size. Note: potency is the fitted concentration of half-maximal effect. The following applies: purified enzyme assay, Rhodamine110 substrate fluorescence, 15 min; series mostly up to 114 µM. In short, it runs like this: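 Percent inhibition, normalized to uninhibited and enzyme-free controls, is fitted to a 4-parameter Hill equation. Fluorescence change comes from a 15-min cleavage of 1.5 microM bis-peptide Rhodamine110 substrate by 25 nM linked NS2B-NS3 at room temperature.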

Test [4] has as its system Zika virus NS2B-NS3 protease (unlinked complex). In words: Primary screen GU Rhodamine qHTS for Zika virus inhibitors: Unlinked NS2B-NS3 protease assay (AID 1347159). For activity change, negative = inhibition: % is set by controls: 0 for no effect and ±100 for the full control effect. Note: nearly all actives have a fitted effect of over 60% in size. Note: potency is the fitted concentration of half-maximal effect. The following applies: Recombinant ZIKV NS2B-NS3 protease, Rhodamine110 substrate fluorescence; series mostly up to 107 µM. In short, it runs like this:
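Percent inhibition came from the 15-min rise in Rhodamine110 fluorescence (1.5 microM substrate, ~15% conversion), normalized to no-inhibitor and no-enzyme wells and Hill-fitted. Unlinked protease, 25 nM, pH 8.0 Tris buffer; compounds up to 114 microM, 15-min preincubation.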

Test [5] relates to Zika virus NS2B-NS3 protease (linked construct). Put plainly: Primary screen NINDS Rhodamine qHTS for Zika virus inhibitors (AID 1347160). For activity change, negative = inhibition: % is set by controls: 0 for no effect and ±100 for the full control effect. Note: nearly all actives have a fitted effect of over 55% in size. Note: potency is the fitted concentration of half-maximal effect. The following applies: purified NS2B-NS3 protease, Rhodamine110 substrate fluorescence; series mostly up to 57.1 µM. In short, it runs like this: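 Rhodamine110-peptide cleavage (1.5 µM substrate) by 25 nM linked NS2B-NS3 enzyme at pH 8.0 (Tris, Tween 20), after 15 min RT preincubation with compounds; 15-min fluorescence change normalized to controls and Hill-fitted.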

In test [6] the test system is Zika virus NS2B-NS3 protease (linked). In words: 384 well plate NINDS AMC confirmatory qHTS for Zika virus inhibitors (AID 1347163).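 For activity change, negative = inhibition: fluorescence of AMC released from Ac-VKTGKR-AMC peptide cleaved by the protease; top concentration of the series differs between compounds; 0% = no-inhibitor control and -100% = no-enzyme control.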 Note: nearly all actives have a fitted effect of over 50% in size. Note: potency is the fitted concentration of half-maximal effect. The following applies: Recombinant NS2B-NS3 protease, Ac-VKTGKR-AMC fluorescence; series mostly up to 100 µM. In short, it runs like this: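 Fluorescence at 355/460 nm was read after 25 minutes of cleavage of 30 microM Ac-VKTGKR-AMC at room temperature, in the dark. Before substrate addition, compounds (up to 1 mM final) sat ~15 minutes with 5, 30 or 60 nM linked protease. Signals were normalized to no-enzyme and no-inhibitor wells.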

Test [7] deals with Zika virus NS2B-NS3 protease (linked construct). Put plainly: 384 well plate NINDS Rhodamine confirmatory qHTS for Zika virus inhibitors (AID 1347164).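 Note: fluorescence from protease cleavage of Ac-LKRR-rhodamine 110 substrate; potency is the fitted concentration of half-maximal effect; nearly all actives have a fitted effect of over 65% in size.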 The following applies: rhodamine-110 peptide substrate fluorescence; series mostly up to 1 mM. In outline:
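Fluorescence at 485/538 nm was measured 25 minutes after adding 10 microM Ac-LKRR-Rd substrate, in the dark at room temperature. The protease (5, 30 or 60 nM final) had been preincubated ~15 minutes with compound; aprotinin as control.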

The test system of test [8] is Zika virus NS2B-NS3 protease (unlinked). Put plainly: Optimization of GU AMC qHTS for Zika virus inhibitors: Unlinked NS2B-NS3 protease assay (AID 1347151).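 Note: 0% = no-inhibitor control and -100% = no-enzyme control; nearly all actives have a fitted effect of over 80% in size.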 The following applies: recombinant ZIKV NS2B-NS3 protease, fluorogenic AMC substrate; series mostly up to 52.5 µM. In short, it runs like this:
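Fluorescence gain (340/450 nm) over 15 min at room temperature, ~20% conversion, gave percent inhibition fitted to a 4-parameter Hill equation; enzyme was unlinked NS2B-NS3 (25 nM final), pH 8.0 Tris buffer.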

Test [9] is described as follows: Confirmatory screen GU Rhodamine qHTS for Zika virus inhibitors qHTS (AID 1347157). Note: potency is the fitted concentration of half-maximal effect; nearly all actives have a fitted effect of over 70% in size. The following applies: purified enzyme assay, Rhodamine110 substrate fluorescence, 15 min; series mostly up to 114 µM. In outline: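 In dose–response format, inhibition of unlinked protease (25 nM) was measured with 1.5 microM bis-peptide Rhodamine110 substrate. Aprotinin served as the intraplate control.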

A short description of test [10]: ZIKV-mCherry secondary qHTS for Zika virus inhibitors (AID 1347158). Note: top concentration of the series differs between compounds. The following applies: Vero cells, ZIKV-mCherry infection imaging, 48-72 h; series mostly up to 49.2 µM. In short, it runs like this: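 Percent infection is the share of Hoechst-identified Vero nuclei with mCherry signal above 450 RFU (3 SD over negative controls). Cells were infected with recombinant ZIKV-mCherry at MOI 1 after compound addition and imaged 48–72 h later.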

Turning to `COc1ccc(-c2ccc3ncc4c(c3c2)n(-c2ccc(N3CCNCC3)c(C(F)(F)F)c2)c(=O)n4C)cn1`, the activity change, negative = inhibition in [1] was -9% [at 5.51 µM]; in test [3], 14.2% [at 12.7 µM]. Moreover, in test [2], the Potency was 21.5 µM (active).

On to `CC(=O)O[C@]1(C(C)=O)CC[C@H]2[C@@H]3C=C(Cl)C4=CC(=O)[C@@H]5C[C@H]5[C@]4(C)[C@@H]3CC[C@@]21C`, for which the Potency entry in test [2] was “inactive”.

`Cc1ccc(NC(=O)c2cccc(N(C)C)c2)cc1NC(=O)c1ccc(O)cc1`: in test [2], the Potency entry was “inactive”.

For `CNC(=O)[C@H](CC1=CN=C2C=CCC=C12)NC(=O)[C@@H](CC(=O)NO)CC(C)C`, the Potency entry in [2] is “inactive”.

`CCc1cc(-c2n[nH]c(C)c2-c2ccc3c(c2)OCCO3)c(O)cc1O`: the Potency result in test [2] was “inactive”.

Consider `COc1cc(F)c(C(C)C)cc1-c1ccc(C(F)(F)F)cc1CN1C(=O)O[C@H](c2cc(C(F)(F)F)cc(C(F)(F)F)c2)[C@@H]1C`, for which the Potency entry in test [2] was “inactive”.

Regarding `c1cc(OCCN2CCCCC2)cc(-c2n[nH]c3ccc(-c4ncn[nH]4)cc23)c1`, the Potency in test [1] and in test [2] was 24.1 µM (active) each time. The Potency entry in test [4], in [5] and in [3] was “inactive” throughout.

Take `C=CC[N+]1([C@H]2C[C@H]3[C@@H]4CC[C@H]5C[C@H](O)[C@@H](N6CCOCC6)C[C@]5(C)[C@@H]4CC[C@]3(C)[C@H]2OC(C)=O)CCCC1`: the Potency entry in [2] is “inactive”.

As for `Fc1ccc(C(c2ccc(F)cc2)N2CCN(CC=Cc3ccccc3)CC2)cc1`, the Potency entry in test [1] and in test [3] was “inactive” throughout.

Turning to `COC(=O)[C@H](c1ccccc1Cl)N1CCc2sccc2C1`, the Potency result in test [2] is “inactive”.

As to `C[C@@H]1CC=CC=CC=CC=C[C@@H](O[C@@H]2O[C@H](C)[C@@H](O)[C@H](N)[C@H]2O)C[C@@H]2O[C@](O)(C[C@@H](O)C[C@@H]3O[C@@H]3C=CC(=O)O1)C[C@H](O)[C@@H]2C(=O)O`, in test [2], the Potency entry is “inactive”.

With `O=C1Nc2ccc(I)cc2C1=Cc1cc(Br)c(O)c(Br)c1`, the Potency entry in [1] was “inactive”. Moreover, the Potency was 12.1 µM (active) in test [2] and 24.8 µM (active) in test [3].

Take `C[C@]12C=CC(=O)C=C1CC[C@@H]1[C@@H]2[C@@H](O)C[C@@]2(C)[C@@H]1CC[C@]2(O)C(=O)CO`: the Potency result in [2] is “inactive”.

As to `Cc1nc(NC(=O)N2CCC[C@@H]2C(N)=O)sc1-c1csc(C(C)(C)C)n1`, in [2], the Potency entry is “inactive”.

Consider `O=C(O)c1nc(=O)[nH]c(=O)[nH]1`, for which the Potency entry in test [2] is “inactive”.

`O=C(Nc1ccccc1)Nc1ccc(-c2ccc(C(=O)[C@H]3CCC[C@H]3C(=O)O)cc2)cc1`: the Potency is 24.1 µM (active) in [1], 3.92 µM (active) in test [3] and 14.1 µM (active) in test [7]. The Potency result in [6] was “inactive”.

As to `COc1cc(Cl)cn2c(-c3cccc(NC4CNC4)n3)cnc12`, the Potency in [1] was 27.1 µM (active).

`CCCCC[C@H](O)C=C[C@H]1[C@H](O)CC(=O)[C@H]1CCCCCCC(=O)O`: the Potency result in test [1] and in test [3] was “inactive” in each case.

Regarding `O=C(O)Cc1cccc(OCCCN(Cc2cccc(C(F)(F)F)c2Cl)CC(c2ccccc2)c2ccccc2)c1`, the Potency in test [1] is 19.2 µM (active); in test [3], 1.56 µM (active); in test [7], 28.2 µM (active).

As to `OC[C@H]1O[C@@H](O[C@H]2[C@@H](O)[C@@](O)(CO)O[C@@H]2CO)[C@H](O)[C@@H](O)[C@@H]1O`, in test [2], the Potency result was “inactive”.

`CCC[C@H](N[C@@H](C)C(=O)N1[C@@H]2CCCC[C@H]2C[C@H]1C(=O)O)C(=O)OCC`: in test [2], the Potency result was “inactive”.

For the molecule `CCCCOCCOc1nc(-c2ccc(C(=O)O)c(F)c2)sc1C`, the Potency in test [1] is 19.2 µM (active); in test [3], 49.3 µM (active).

Turning to `CN(CC=CC#CC(C)(C)C)Cc1cccc2ccccc12`, the Potency result in test [2] was “inactive”.

As to `CO[C@H]1/C=C\O[C@@]2(C)Oc3c(C)c(O)c4c(O)c(c5c(nc6cc(C)ccn65)c4c3C2=O)NC(=O)C(C)=CC=C[C@H](C)[C@H](O)[C@@H](C)[C@@H](O)[C@@H](C)[C@H](OC(C)=O)[C@H]1C`, the Potency result in [2] is “inactive”.

In the case of `CCOC(=O)[C@H](CCc1ccccc1)N[C@@H](C)C(=O)N1CCCC1C(=O)O` (stereo partly specified), the Potency result in test [1] and in [3] was “inactive” throughout.

Turning to `O=C(Nc1cccc2c(=O)cc(-c3nn[nH]n3)oc12)c1ccc(OCCCCc2ccccc2)cc1`, the Potency was 5.41 µM (active) in [1], 1.75 µM (active) in test [3] and 28.2 µM (active) in [6].

Take `OC(c1cc(C(F)(F)F)nc2c(C(F)(F)F)cccc12)C1CCCCN1` (stereo unspecified): the outcome in test [8] was inactive. The Potency entry in test [2] is “inactive”.

For the molecule `C[C@]12CCC3=C4CCC(=O)C=C4CC[C@@H]3[C@H]1CC[C@@]2(O)CC#N`, the Potency result in [2] is “inactive”.

`Cc1nc(C(=O)NCC(=O)O)c(O)c2ccc(Oc3ccccc3)cc12`: the Potency in [1] was 21.5 µM (active); in test [2] it was 21.5 µM (active); in test [9] it was 44.1 µM (active); in test [4] it was 22.4 µM (active); in test [3], 34.9 µM (active). Besides, the Potency entry in test [5] was “inactive”.

For the molecule `CC(C)c1onc(-c2c(Cl)cccc2Cl)c1COc1ccc(C=Cc2cccc(C(=O)O)c2)c(Cl)c1`, the Potency in test [1] is 24.1 µM (active); in test [3], 1.56 µM (active).

For the molecule `N#CC1(c2cccc(C(=O)Nc3cc(Oc4ccc5nc(NC(=O)C6CC6)sc5n4)ccc3F)c2Cl)CC1`, the Potency entry in [1] and in [5] was “inactive” in each case. Further, the Potency in test [2] is 21.5 µM (active); in test [9] it was 22.1 µM (active); in [4], 22.4 µM (active); in test [7], 50.1 µM (active).

Consider `N#CC(c1ccc(Cl)cc1)c1c(Cl)cc(-n2ncc(=O)[nH]c2=O)cc1Cl` (stereo unspecified), for which the Potency in [1] is 21.5 µM (active); in test [3], 4.4 µM (active); in test [7], 35.5 µM (active).

`CC(NCCc1ccc(O)cc1)C(O)c1ccc(O)cc1` (stereo unspecified): the Potency result in test [2] was “inactive”.

As for `CCOc1ccccc1N=Nc1c(C)[nH]n(-c2nc(-c3ccccc3)cs2)c1=O`, the Potency result in [2] is “inactive”.

Take `COc1cc(Nc2nc3ccccc3nc2NS(=O)(=O)c2ccc(NC(=O)c3ccc(C)c(OC)c3)cc2)cc(OC)c1`: the Potency is 6.98 µM (active) in test [1]; 1.39 µM (active) in test [9]; 1.78 µM (active) in [4]; 3.16 µM (active) in test [5]; 1.39 µM (active) in test [3]; 8.91 µM (active) in [7]. The Potency result in [2] and in test [6] was “inactive” throughout. Besides, in test [10], the outcome was inactive.
